# MCF10A rerep = DNA re-replication induction in MCF 10a cells; MCF 10A DNA re-replication, Hoechst nuclear intensity, 48 h; Potency, µM (titrated, usually from 46.1 µM), most hits filed as activators; actives 2.9% (n = 350,000); AID 624296; note: nearly all actives have a fitted effect of over 50% in size
# KB-V1 MDR tox = KB-V1 MDR subline cytotoxicity. KB-V1 MDR cells viability, CellTiter-Glo, 72 h. Potency, µM (highest dose often 46.1 µM), hits mostly cytotoxic. actives 3.4% (n = 400,000). AID 1347076; note: nearly all actives have a fitted effect of over 60% in size
#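 Potencies derive from concentration-effect curves fitted to normalized luminescence (CellTiter-Glo) of KB-V1 cells treated for 72 h at 37 degrees C in phenol-red-free DMEM containing 10% FBS.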
# KB-3-1 cytotox = kills parental KB-3-1 adenocarcinoma cells | actives 1.4% (n = 400,000) | AID 1347075 | Potency, µM (top dose mostly 46.1 µM), usual class: cytotoxic | KB-3-1 viability, CellTiter-Glo ATP luminescence, 72 h; note: nearly all actives have a fitted effect of over 60% in size
#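 Luminescent ATP read-out (CellTiter-Glo) measures survival of drug-naive KB-3-1 cells after 72 h compound exposure at 37 °C. Titration series was screened from lowest to highest concentration, with DMSO vehicle plates as background controls.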
# 12-LOX inh = inhibitors of human 12S-lipoxygenase ALOX12. P18054. purified 12hLO, xylenol orange hydroperoxide absorbance. Potency, µM (series often up to 108 µM), usual class: inhibitors. actives 1.1% (n = 580,000)
# Target sequence (P18054 whole entry, looked up): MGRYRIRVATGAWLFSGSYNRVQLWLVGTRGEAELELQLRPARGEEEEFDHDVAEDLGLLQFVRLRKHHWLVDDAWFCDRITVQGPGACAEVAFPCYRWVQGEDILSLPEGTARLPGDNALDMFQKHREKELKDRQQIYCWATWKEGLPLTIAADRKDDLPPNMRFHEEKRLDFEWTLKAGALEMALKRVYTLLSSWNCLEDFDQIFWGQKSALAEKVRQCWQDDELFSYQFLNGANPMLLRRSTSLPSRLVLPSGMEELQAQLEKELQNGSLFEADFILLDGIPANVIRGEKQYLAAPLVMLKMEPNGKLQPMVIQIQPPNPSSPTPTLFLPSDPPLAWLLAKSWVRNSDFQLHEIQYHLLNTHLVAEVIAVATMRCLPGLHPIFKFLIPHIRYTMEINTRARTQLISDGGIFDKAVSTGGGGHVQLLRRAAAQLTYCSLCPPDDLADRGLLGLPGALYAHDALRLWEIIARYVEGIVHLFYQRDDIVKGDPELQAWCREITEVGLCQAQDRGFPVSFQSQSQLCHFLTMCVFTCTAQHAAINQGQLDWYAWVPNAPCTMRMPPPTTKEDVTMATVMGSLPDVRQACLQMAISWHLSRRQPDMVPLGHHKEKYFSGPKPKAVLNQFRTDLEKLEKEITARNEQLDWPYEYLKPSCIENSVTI
#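 Hydroperoxide product was detected by ferrous iron/xylenol orange as the 573 to 405 nm absorbance ratio. Arachidonic acid at 40 uM (final) was turned over for 30 min at room temperature by 150 nM human 12hLO, pH 7.0 Hepes buffer, after 15 min compound preincubation.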
# PINK1 modulator = modulators of PINK1 expression; PINK1 immunofluorescence, high-content cytometry, 24 h; Potency, µM (top dose mostly 76.6 µM), hits mostly activators; actives 0.2% (n = 410,000); AID 624263; active = well fitted activation curve with a large enough effect; inconclusive = small, poorly fitted or top-dose-only effect; cell line not stated here; note: nearly all actives have a fitted effect of over 65% in size
#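 Fluorescence from anti-PINK1 antibody, together with nuclear and cell stains, was scanned on a laser-scanning cytometer. Before staining, stable-line cells were incubated 24 hours with compounds at 5 concentrations; primary antibody 12 h at 10 degrees C.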
# SW480 rereplic = inducers of DNA re-replication in SW480 colon cancer cells; SW480 DNA re-replication, Hoechst DNA content imaging, 48 h; Potency, µM (series often up to 46.1 µM), most hits filed as activators; actives 1.8% (n = 340,000); note: nearly all actives have a fitted effect of over 55% in size
#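 Readout is total intensity of Hoechst-stained nuclei, excited at 405 nm and collected at 500-530 nm. Compound treatment lasted 48 hr at 37 C in 5% CO2 before staining.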
# Numbers stand for hits; – = inactive; ? = inconclusive; · = not tested or not shown. Compounds with a hit are over-represented: about 5.8% of the library has one in this group of screens. Unless noted, calls come from the whole dose curve; as a rule, active = well fitted curve in the direction sought with a large enough effect; inconclusive = small, poorly fitted or top-dose-only effect, or another doubt; inactive = no such curve, though single readings can be large; an effect the other way counts as inactive or inconclusive.
SMILES,MCF10A rerep,KB-V1 MDR tox,KB-3-1 cytotox,12-LOX inh,PINK1 modulator,SW480 rereplic
CCOC(=O)C1CCN(Cc2cccc(Oc3ccc(Cl)cc3)c2)CC1,–,–,–,1.41µM,–,–
CC(C)(C)C(Cn1ccnc1)NC(=O)c1cc(COc2ccc3c(c2)CCCC3)on1 (stereo unspecified),·,·,·,–,·,·
CCOc1ccc(-c2ccc(C#N)c(SCC(=O)Nc3ccc(F)cc3)n2)cc1,·,·,·,–,·,·
COc1ccccc1N(C)C(=O)Cc1noc2ccccc12,·,·,·,–,·,·
C/C(=N\NC(=O)Cc1ccc(Cl)c(Cl)c1)c1cccnc1,–,–,–,–,–,–
COc1cccc(C(=O)N2CCC(N3C[C@H](O)C[C@H]3C(=O)N3CC=C(c4ccccc4)CC3)CC2)c1,·,·,·,–,·,·
CCOc1ccc(C(NC(=O)/C=C/c2ccco2)c2ccc(OC)c(OC)c2)cc1 (stereo unspecified),?,–,–,?,–,–
CCOCCCNC(=O)/C(C#N)=C/c1cc(OC)c(O)c([N+](=O)[O-])c1,4.6µM,5.8µM,7.3µM,–,–,?
COc1ccc(OC)c(C2=NOC(C(=O)NCCN3CCOCC3)C2)c1 (stereo unspecified),–,?,–,–,–,–
CCOC(=O)c1c(C)[nH]c(NC(=O)Nc2cccc(C)c2)c1C,·,·,·,–,·,·
CC(=O)Nc1ccc2c(=O)n(-c3ccccc3)sc2c1,·,–,–,1µM,–,·
CCOC(=O)N1CCC(NC(=O)CCc2c(C)nc3c(c(C)nn3C(C)(C)C)c2C)CC1,–,3.66µM,?,–,–,–
CN(C)c1cccc2c(C(=O)c3ccccc3)ccc(N(C)C)c12,·,·,·,–,·,·
O=C(CCn1ccn2nc3c(c2c1=O)CCCC3)Nc1cccc(OC(F)(F)F)c1,·,·,·,–,·,·
Cc1ccc(N2C(N)=C(C#N)C(c3cccs3)C3=C2CC(C)(C)CC3=O)cc1 (stereo unspecified),–,7.3µM,?,?,?,?
COc1cc(NC(=O)Nc2ccccc2OCc2cc(=O)n3cccc(C)c3n2)cc(OC)c1,·,·,·,–,·,·
COC(=O)N/N=C/c1c(C)c(C(=O)c2ccc(F)cc2)n2ccccc12,?,23µM,–,–,–,–
COc1ccc(OCCn2c(NC(=O)c3ccco3)nc3ccccc32)cc1,11.6µM,–,–,–,–,4.11µM
COC(=O)CNc1nc(C2CC2)nc2c1nnn2Cc1ccccc1Cl,–,–,–,–,–,–
COc1ccc(-c2nnc(-c3ccc(F)cc3)o2)cc1,–,–,–,–,–,–
COc1ccc(C2C(C(=O)c3ccc(C)o3)=C(O)C(=O)N2Cc2cccnc2)cc1OC (stereo unspecified),–,?,–,25.1µM,–,–
COc1ccccc1CNC(=O)CCC[C@H]1NC[C@@H]2C[C@H]1CN(Cc1ccccc1)C2,·,·,·,10µM,·,·
COc1ccc(OC)c(/C=C2\N=C(c3ccccc3)OC2=O)c1,–,–,–,–,–,–
CCOc1cc(/C=C/c2ccc3cccc([N+](=O)[O-])c3n2)ccc1O,?,21µM,12µM,?,–,·
COc1ccc(OC)c2[nH]c(=O)c(CCNC(=O)c3ccc(S(=O)(=O)N4CCCC4)cc3)cc12,?,18µM,–,–,–,–
SMILES,MCF10A rerep,KB-V1 MDR tox,KB-3-1 cytotox,12-LOX inh,PINK1 modulator,SW480 rereplic
CCOC(=O)CSc1c(-c2cccs2)[nH]c2ccccc12,23µM,?,?,–,–,?
COCn1c(-c2cccc(Br)c2)nc2ccccc21,–,18.4µM,–,–,–,–
COc1c(/C=N/Nc2ccc([N+](=O)[O-])cc2[N+](=O)[O-])c(C)nn1-c1ccccc1,–,–,–,–,–,–
COc1ccc2cc(CNCCOCCOCCNCc3ccc4cc(OC)ccc4c3)ccc2c1,7.3µM,9.2µM,7.3µM,?,–,–
CC(Sc1ccccc1)C(=O)NC1CCCCC1 (stereo unspecified),·,·,·,–,·,·
CCOc1ccc(CNS(=O)(=O)c2ccc(-c3coc(C)n3)cc2)cc1,·,–,–,–,–,·
Cc1nn(C(=O)CCCC(=O)N2CCCC2c2nc(C3CCOCC3)no2)c2ccccc12 (stereo unspecified),·,·,·,–,·,·
CCn1c(SCc2nc(-c3ccccc3)oc2C)nc2c(=O)[nH]cnc21,·,·,·,–,·,·
O=C(Nc1cc(C(F)(F)F)ccc1Cl)C(F)(F)C(F)(F)C(F)(F)C(F)(F)C(=O)Nc1cc(C(F)(F)F)ccc1Cl,·,·,·,–,·,·
O=[N+]([O-])c1ccc2c(c1)-c1ccccc1C2O (stereo unspecified),·,–,–,7.1µM,–,·
CCOCCCNC(=O)/C(C#N)=C/c1cc(C)c(O)c(C)c1,23µM,–,–,–,–,?
O=S(=O)(NCCc1cn2ccccc2n1)c1cccc(Cl)c1,·,·,·,–,·,·
COc1ccc(/C=C/c2cccc[n+]2C)c(O)c1,–,–,?,?,–,–
NNC(=O)CN1C(c2ccccc2)=Nc2ccc(Br)cc2C1c1ccccc1 (stereo unspecified),–,–,–,–,–,–
CCc1ccccc1NC(=O)Nc1ccc2snnc2c1,·,–,–,–,?,·
CCCn1c(NC(=O)c2ccco2)nc2ccccc21,–,14.6µM,–,–,·,–
CCOC(=O)N1CCc2c(sc3c2C(=O)NC(c2cc(OC)c(OC)c(OC)c2)N3)C1 (stereo unspecified),·,–,16µM,–,–,·
COC(=O)c1ccc(Oc2coc3cc(OC(=O)c4cccs4)ccc3c2=O)cc1,·,·,·,–,·,·
COc1ccc(-c2cc(N3CCCN(C(=O)C(C)c4ccccc4)CC3)n[nH]2)cc1 (stereo unspecified),·,·,·,–,·,·
O=C(N/N=C/c1cccc(O)c1)c1ccc(COc2ccccc2Br)cc1,23µM,–,–,–,–,–
COc1cc(C(=O)NC(=S)Nc2ccc3c(c2)OCO3)cc(OC)c1OC,–,–,–,–,–,–
CCCCCCC(=O)N/N=C/c1ccc(Br)cc1,?,–,–,–,–,?
O=C(Nc1nc2ccc(F)cc2s1)C1=COCCO1,–,11.6µM,?,–,–,–
COc1ccc(NC(=O)CN(C)C(=O)Cc2n[nH]c(=O)c3ccccc23)cc1,–,–,–,–,–,23µM
O=C(N/N=C/c1ccc(Oc2ccccc2)cc1)c1ccc(CSCc2ccccc2)cc1,·,·,·,–,·,·
SMILES,MCF10A rerep,KB-V1 MDR tox,KB-3-1 cytotox,12-LOX inh,PINK1 modulator,SW480 rereplic
CN(C)S(=O)(=O)c1cccc(NC(=S)Nc2cc(Cl)cc(Cl)c2)c1,–,18µM,?,?,?,–
c1cc2c(cc1Nc1nc(CN3CCOCC3)nc3sc4c(c13)CCCC4)CCC2,·,·,·,–,·,·
COc1ccc(C(=O)Nc2ccc3ccccc3c2)c(OC)c1,?,18.4µM,?,–,–,–
CNc1nc(C)c(C(=O)OCc2ccccc2)s1,?,20.6µM,–,–,–,–
Cc1ccc(-c2nc3sc(C(N)=O)c(N)c3c3c2CCCC3)cc1,5.17µM,?,–,?,–,16.4µM
CC(C)[C@H](N)c1nnc(SCc2ccc(Cl)cc2)o1,–,16.4µM,–,–,–,–
COc1ccc(N2CSC3=C(C#N)C(c4ccc(OC)c(OC)c4)CC(=O)N3C2)c(OC)c1 (stereo unspecified),–,–,–,?,–,–
Cc1cc2oc(=O)cc(C)c2cc1NC(=O)CCl,–,–,?,–,–,?

# From PubChem BioAssay
